Data: PubChem BioAssay (NCI)
About 79,000 compounds went through this panel and 15% of them were active in at least one assay; those are over-represented in the sample as a whole. The source made the active and inactive calls. Rule as the data show it: active = growth inhibition above about 70%; inactive = the rest. Where a SMILES comes first, the peptide text is derived from it. [ ]: non-standard residue; d: D form. The star is where a group is joined. ξ: configuration not given here. ξAsp(βξ-Me) = CC(C(=O)O)C(N)C(=O)O; X11 = CC(N*)C1NC(=O)C2CCCCN2C1=O; ξAbu(3ξ-NH2) = CC(N)C(N)C(=O)O; X10 = CCC(C)CCC/C=C/CC(=O)*

Experiments:
[1] = NCI Yeast Anticancer Drug Screen. Data for the rad50 strain (AID 155);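 also: 0% = growth of vehicle-only cultures of the same strain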; settings: S. cerevisiae rad50 strain growth inhibition; at 50.0 µM; stronger effect = higher value
Procedure, shortened: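 Genetically altered yeast (DNA repair pathway); compound treatment; growth inhibition vs vehicle ctrl.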

[2] = NCI Yeast Anticancer Drug Screen. Data for the mec2-1 strain (AID 157); settings: S. cerevisiae mec2-1 strain, at 50.0 µM, stronger effect = higher value
Procedure, shortened: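 mec2-1 yeast strain, carrying an alteration in DNA damage repair or cell cycle control, was exposed to compounds; growth inhibition was measured relative to vehicle-treated controls.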

[3] = NCI Yeast Anticancer Drug Screen. Data for the sgs1 mgt1 strain (AID 161);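 also: 0% = growth of cultures given vehicle only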; settings: S. cerevisiae sgs1 mgt1 strain, at 50.0 µM, stronger effect = higher value
Procedure, shortened: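 This yeast growth screen uses a strain with defined DNA-repair lesions; compound-treated growth is compared with vehicle-treated growth.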

[4] = NCI Yeast Anticancer Drug Screen. Data for the cln2 rad14 strain (AID 165);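 also: 0% = growth equal to vehicle treated cultures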; settings: S. cerevisiae cln2 rad14 strain, at 50.0 µM, stronger effect = higher value
Procedure, shortened: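 Yeast carrying cln2 and rad14 alterations (cell cycle control and DNA damage repair) were exposed to compounds. Growth inhibition was measured against vehicle-treated controls.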

[5] = NCI Yeast Anticancer Drug Screen. Data for the bub3 strain (AID 167); settings: S. cerevisiae bub3 mutant strain, at 50.0 µM, stronger effect = higher value
Procedure, shortened: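 Yeast carrying a defined mutation is treated with each compound, and growth is compared with that of vehicle-exposed cells to give inhibition.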

[6] = NCI Yeast Anticancer Drug Screen. Data for the mlh1 rad18 strain (AID 175); settings: S. cerevisiae mlh1 rad18 strain growth inhibition; at 50.0 µM; stronger effect = higher value
Procedure, shortened: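 Growth inhibition of the yeast strain was measured after compound exposure and expressed relative to vehicle-treated controls. The strain carries defined defects in DNA damage repair.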

Measured: growth inhibition

CCn1c(S)c(N=NC(=S)c2ccc3ccccc3n2)c2ccccc21
inactive: [1] 46% | [2] 18.9% | [3] 27.8% | [4] 23.4% | [5] 17.4% | [6] 11.5%

CCC(C)CCC/C=C/CC(=O)NC(CC(=O)O)C(=O)NC(C(=O)NC(CC(=O)O)C(=O)NCC(=O)NC(CC(=O)O)C(=O)NCC(=O)NC(C(=O)NC(C(=O)N1CCCC1C(=O)NC(C)C1NC(=O)C2CCCCN2C1=O)C(C)C)C(C)N)C(C)C(=O)O (stereo not drawn) (X10-D[ξAsp(βξ-Me)]DGDG[ξAbu(3ξ-NH2)]VP-X11; configuration not given here)
inactive: [1] -38.3% | [2] -42.5% | [3] -56.2% | [4] -67.4% | [5] -29.5% | [6] -25.9%

CC1OC(c2ccccc2)OC1C (stereo unspecified)
inactive: [1] 18.6% | [2] -4.65% | [3] -6.9% | [4] -29.9% | [5] -18.9% | [6] 11.8%

Cn1c(-c2ccc3c(c2)OCO3)cc(=O)c2ccccc21
inactive: [1] -11.2% | [2] -17.6% | [3] -4.9% | [4] -4.55% | [5] 4.85% | [6] 0.6%

Cc1csc(=NCc2cccnc2)n1C
inactive: [1] 14.7% | [2] -9.75% | [3] 23.6% | [4] 23.4% | [5] 19.8% | [6] 15.8%

CCOC(=O)C(Cc1ccccc1)NC(=O)c1[nH]cnc1/N=N/N(C)C (stereo unspecified)
inactive: [1] 44% | [2] -44% | [3] -29.4% | [4] -2.05% | [5] 2.8% | [6] -22.3%

NC(=O)N/N=C(\CCC(=O)N(Cc1ccccc1)Cc1ccccc1)CC(=O)c1ccc(F)cc1
inactive: [1] -1.5% | [2] 10.8% | [3] -30.9% | [4] 18.8% | [5] -7.9% | [6] -14.9%

Cc1nc(C(N)=S)sc1C(=O)CC(=O)C(=O)Nc1ccccc1[N+](=O)[O-]
inactive: [1] 0.15% | [2] -9% | [3] 10.8% | [4] 7% | [5] 17.4% | [6] 1.95%

Cc1cccc(SC(=O)Nc2cc([N+](=O)[O-])ccc2Cl)c1
inactive: [1] 6.9% | [2] 4.4% | [3] 11.6% | [4] 10.6% | [5] 17.6% | [6] 20.5%

CC([C@H]1CC[C@H]2[C@@H]3CC=C4C[C@@H](O)CC[C@]4(C)[C@H]3CC[C@]12C)C(O)(c1ccccc1)c1ccccc1 (stereo partly specified)
inactive: [1] 40.9% | [2] 19.8% | [3] 43.4% | [4] 37.6% | [5] 23.4% | [6] 25.2%

C=CCOC1OC(CO)C(O)C(O)C1O (stereo unspecified)
inactive: [1] 9.8% | [2] 38% | [3] 29.2% | [4] 11.5% | [5] 7.3% | [6] 9.35%

CC1CCCC2C(=O)OC(=O)C12 (stereo unspecified)
inactive: [1] -5.3% | [2] -9.6% | [3] -13.1% | [4] -60.6% | [5] -21.1% | [6] -11.4%

Cc1ccc(NC(=S)N(CCC#N)C2CCCCC2)cc1
inactive: [1] -7.6% | [2] -10.1% | [3] 16.2% | [4] 6.95% | [5] 6.3% | [6] 0.85%

CC1(C)C2CC3C(C2)C31C
inactive: [1] 1% | [2] 3.6% | [3] -10.2% | [4] 5.35% | [5] 1.3% | [6] -0.75%

CCOC(=O)C(N=Nc1ccccc1)C(=O)c1ccccc1 (stereo unspecified)
inactive: [1] 23.4% | [2] -2.75% | [3] 50.7% | [4] -22.1% | [5] 38.8% | [6] 28.5%

CC1CN(CCO)C(C)(C)C1 (stereo unspecified)
inactive: [1] 4.6% | [2] 17.8% | [3] -6.3% | [4] -12.8% | [5] -9.2% | [6] -17%

Cc1ccc(C)c(NC(=O)C(=O)CC(=O)c2cccc3ccccc23)c1
inactive: [1] -15.8% | [2] -33.1% | [3] 2.05% | [4] 17.1% | [5] -20.8% | [6] -21.1%

CC1CC2=Cc3c(O)c(O)cc(O)c3C(=O)C2=CO1 (stereo unspecified)
inactive: [1] -5.5% | [2] -31.7% | [3] -19.7% | [4] -11.6% | [5] -5.7% | [6] -19.1%

O=C(CN1CCOCC1)Nc1ccc(S(=O)(=O)c2ccc([N+](=O)[O-])cc2)cc1
inactive: [1] 52.3% | [2] 15% | [6] 26.1%
active: [3] 99.3% | [4] 98.3% | [5] 96.7%

CN(C)c1ccc(C=C2C(=O)OC(C)(C)OC2=O)cc1Br
inactive: [1] 1.55% | [2] -13.8% | [3] -4.1% | [4] 32% | [5] -17.6% | [6] 10.7%

CN(C)c1ccc(/C=C(\C#N)c2c(Br)cccc2Br)cc1
inactive: [1] -20.1% | [2] -18.8% | [3] -3.65% | [4] -42.8% | [5] 3.1% | [6] -14.7%

O=C(O)C1=NN(c2cc(Cl)c(S(=O)(=O)O)cc2Cl)C(=O)C1
inactive: [1] -33.2% | [2] -45.1% | [3] -14.1% | [4] 6.1% | [5] -5.85% | [6] -32.9%

O=C(NNC(=O)C(Oc1ccccc1)c1ccccc1)C(Cl)Cl (stereo unspecified)
inactive: [1] -9.5% | [2] 4.55% | [3] 0.55% | [4] -2.45% | [5] 10.3% | [6] 5.9%

COC(=O)C1(CC(=O)c2ccc(C)cc2)NC(=S)NC(=O)C1C#N (stereo unspecified)
inactive: [1] -4.7% | [2] -4.8% | [3] -30.1% | [4] -8.65% | [5] -34.6% | [6] -0.85%

CC(C)CCOC(=O)N(C)c1ccccc1
inactive: [1] 9.3% | [2] 0.2% | [3] 10.3% | [4] -17.9% | [5] -24% | [6] -9.8%

O=P12N(CCN1c1ccccc1)CCN2c1ccccc1
inactive: [1] -26.4% | [2] -34.1% | [3] -13.8% | [4] 19.6% | [5] 10.2% | [6] -25.5%

N#Cc1ccc(C=NC23CC4CC(CC(C4)C2)C3)cc1
inactive: [1] -12% | [2] -10% | [3] -6.7% | [4] 2.4% | [5] -2% | [6] -4.1%

CC(=O)c1cc2ccccc2n(O)c1=N
inactive: [1] -32.9% | [2] -10.8% | [3] -24% | [4] 17.1% | [5] -15.2% | [6] -17.3%

O=CC1CCCO1 (stereo unspecified)
inactive: [1] 21.2% | [2] -22.2% | [3] 15.2% | [4] 6.9% | [5] 6.45% | [6] 22%

COc1cc(C2c3cc4c(cc3[C@@H](Nc3ccc(C#N)cc3)C3COC(=O)[C@H]23)OCO4)cc(OC)c1O (stereo partly specified)
active: [1] 87.5% | [2] 89.7% | [3] 89.5% | [4] 85.5% | [5] 89% | [6] 88.3%

C#CC(CC(C)CC(C)(C)C)N(C)C (stereo unspecified)
inactive: [1] 39% | [2] 22.8% | [3] 16.2% | [4] 17.8% | [5] 3.8% | [6] 31.3%

O=C(NN(Cn1c(=S)sc2ccccc21)Cn1c(=S)sc2ccccc21)c1ccccc1O
inactive: [4] 57.6% | [5] 69%
active: [1] 86.7% | [2] 74.2% | [3] 89% | [6] 76.2%

c1ccc(-c2nc(-c3ccccc3SSc3ccccc3-c3nc(-c4ccccc4)nn3-c3ccccc3)n(-c3ccccc3)n2)cc1
inactive: [1] -14.5% | [2] -6.3% | [3] 0.8% | [4] 3.25% | [5] -8.8% | [6] 18.9%

CC1=CC(=O)C(=Ic2ccccc2)C(=O)O1
inactive: [1] 11.2% | [2] -8.25% | [3] 4.6% | [4] 9.65% | [5] -3.85% | [6] 14.6%

OCC(O)COc1cccc2cccnc12 (stereo unspecified)
inactive: [1] 4.75% | [2] -15% | [3] 0.4% | [4] -26.1% | [5] 11.2% | [6] 8.3%

COc1ccc(OC)c2c1CCCC2
inactive: [1] -8.4% | [2] -5.95% | [3] -1.65% | [4] -7.35% | [5] 0.95% | [6] 7.1%
